# Test results from the supplement of paper PMC11219838.
# Unmarked numbers belong to inactive results.
# Key:
# Conditions in all cases: 60 µM; 5 days; temperature: 20 °C
# Meloidogyne hapla J2 = experiment: proportion of mobile M. hapla J2 relative to DMSO control (fraction of DMSO control); higher = more viable, less nematicidal, active = 0.7 or less
# Procedure, shortened: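 Two biological replicates were run and averaged, each on 96-well plates in which about 25 M. hapla J2 sat in distilled water per well. Compound was pinned in to give 60 µM final and 0.6% v/v DMSO, and the sealed plates were shaken at 200 rpm and 20 °C for 5 days before 2 µL 1 M NaOH was added. Mobility was scored microscopically and divided by the mean from the plate's DMSO-only wells, of which there were eight.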
# [1] = test system: Caenorhabditis elegans dauer (daf-2(e1370)); experiment: proportion of mobile C. elegans dauer larvae relative to DMSO control (fraction of DMSO control); higher = more viable, less nematicidal, active = 0.63 or less; extreme values may be limits of the assay
# Procedure, shortened: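 Compound was added by pinning to 60 µM final, giving 0.6% v/v DMSO, in 96-well plates containing about 20 C. elegans dauers per well in liquid NGM. These dauers came from synchronized larvae held on MYOB plates with E. coli OP50 for 48 h at 25 °C. Plates were sealed and shaken at 200 rpm at 20 °C for 5 days. Under a dissection microscope, the proportion of mobile worms was scored relative to DMSO wells, and two biological replicates were averaged.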
# Ditylenchus dipsaci = experiment: proportion of mobile D. dipsaci (mixed stage) relative to DMSO control (fraction of DMSO control); higher = more viable, less nematicidal, active = 0.86 or less; extreme values may be limits of the assay
# Procedure, shortened: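 The worms, D. dipsaci raised on pea plants in Gamborg B-5 agar, were recovered through a filter funnel into water. Each well of a 96-well plate then held about 20 of them in distilled water plus pinned compound at 60 µM final (0.6% v/v DMSO), and the sealed plates were shaken at 200 rpm at 20 °C for 5 days. Following addition of 2 µL 1 M NaOH, mobile worms were counted by microscopy, and mobility was expressed against DMSO controls as the average of two biological replicates.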
SMILES,proportion of mobile M. hapla J2 (Meloidogyne hapla J2),proportion of mobile C. elegans dauer larvae [1],proportion of mobile D. dipsaci (Ditylenchus dipsaci)
c1ccc(-c2nc(C3CCCCC3)no2)cc1,0.956,1,1
Cc1ccc(-c2nnc(SCc3ccccc3)o2)cc1,0.256 (active),0.371 (active),0.889
Cc1ccc(NC(=O)CSc2nnc(-c3ccco3)o2)cc1Cl,0.96,1,0.5 (active)
COC(=O)c1ccc(NC(=O)CSc2nnc(-c3ccc(Cl)cc3Cl)o2)cc1,0.929,1,1
COc1ccccc1-c1noc(-c2ccc(C(C)(C)C)cc2)n1,1.03,1,1
CCOc1nc(C)ccc1-c1noc(-c2cccc(C)c2)n1,0.847,1,1
COc1ccccc1OCc1nc(-c2cccc(C)c2)no1,0.871,1,1
CCOc1ccc(-c2noc(-c3ccncc3)n2)cc1OC,1,1,1
COc1ccc(-c2noc(-c3ccccc3Cl)n2)cc1,0.885,1,1
CC(C)C(=O)Nc1ccccc1-c1nc(-c2ccncc2)no1,0.987,1,1
Clc1ccc(CSc2nnc(-c3ccccc3)o2)cc1Cl,1.01,1,1
O=C(CSc1nnc(-c2ccncc2)o1)Nc1cccc(Cl)c1Cl,0.818,1,1
